This is a sample that favours compounds with a hit; in the whole collection about 2.3% have one here.
bovine MsrA act: bovine methionine sulfoxide reductase A activation. activation, % at 10.6 µM. purified bovine MsrA, absorbance read-out. 360,000 tested, 0.3% active. AID 602163; in the data active = activation above about 7.5%
PP1 inh: PP1-alpha (human) inhibition in PP5 counter-screen | P62136 | purified PP1alpha, OMFP fluorescence | inhibition, % at 6.7 µM | 320,000 tested, 0.9% active | AID 2235;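 active = inhibition above the mean inhibition of all tested compounds plus 3 SD, computed separately for each screening campaign, cut at about 15% in these data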
MsrA inhibitor: inhibits bovine methionine sulfoxide reductase A; purified bovine MsrA, absorbance read-out; inhibition, % at 15.5 µM; 360,000 tested, 0.75% active; in the data active = inhibition above about 4.5%
ZTA counter: counter-screen for EBNA-1 inhibitors: inhibitors of Epstein-Barr virus ZTA | inhibition, % at 11 µM | ZTA-DNA binding, fluorescence polarization | 320,000 tested, 0.15% active; in the data active = inhibition above about 33%
Target sequence (P03206 whole entry, looked up): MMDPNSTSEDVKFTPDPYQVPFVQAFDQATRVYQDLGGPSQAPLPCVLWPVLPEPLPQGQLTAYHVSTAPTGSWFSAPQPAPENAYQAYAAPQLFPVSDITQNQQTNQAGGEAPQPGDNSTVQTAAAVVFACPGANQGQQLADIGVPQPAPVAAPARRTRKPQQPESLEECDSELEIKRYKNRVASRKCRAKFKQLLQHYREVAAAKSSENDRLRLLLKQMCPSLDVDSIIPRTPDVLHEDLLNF
PP5 inh: blocks human protein phosphatase 5 activity; P53041; purified PP5c, OMFP substrate fluorescence; inhibition, % at 6.7 µM; 320,000 tested, 0.18% active;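 active = inhibition above the campaign's mean inhibition across all tested compounds plus 3 SD, cut at about 9.5% in these data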
EBNA-1 inhibitor: blocks EBNA-1 binding to DNA; EBNA-1 DNA binding, fluorescence polarization; inhibition, % at 14.8 µM; 300,000 tested, 0.34% active; in the data active = inhibition above about 28%
PP1 inh confirm: human PP1 phosphatase inhibition, confirmation | shares compounds with PP1 inh | purified PP1alpha, OMFP substrate fluorescence | inhibition, % at 6.7 µM | 1,900 tested, 52% active | AID 2358;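 active = mean PP1 inhibition above a set limit taken from the earlier primary screen, cut at about 15% in these data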
PP5 counter: counter-screen for PP1 inhibitors: human PP5 phosphatase inhibition; shares compounds with PP1 inh; purified PP5c, OMFP fluorescence; inhibition, % at 6.7 µM; 1,900 tested, 4% active; AID 2360;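 active = mean PP5 inhibition over triplicate wells above about 9.5% taken from the earlier PP1 screen, limit read from the data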
Each line names hits and unclear results; the compound was inactive in the other large screens (follow-up assays come after a bar, where shown).

CN(c1ccc(F)cc1)S(=O)(=O)c1ccc2[nH]cc(C(=O)O)c(=O)c2c1	none
CCC(=O)Nc1nnc(/C=C/c2ccc(OC)cc2)s1	PP1 inh 22.5 | PP1 inh confirm inactive | PP5 counter inactive
Cc1ccc(-n2nc3c(=O)n(CCCC(=O)N4CCC(C(N)=O)CC4)nc(C)c3c2C)cc1	none
Cc1cc(NC(=O)CC2(CC(=O)O)CCCC2)n(C)n1	none
C(#CC1CCCC1)c1ccc2c(c1)COc1c3ccccc3nn1-2	none
c1ccc(CCNc2nc(-c3ccccn3)nc3ccccc23)cc1	PP1 inh 29.2 | PP1 inh confirm 49.6 | PP5 counter inactive
COc1ccc(-n2c(SCC(=O)Nc3sc4c(c3C#N)CCCC4)nnc2-c2ccccc2OC)cc1	PP1 inh 17.8 | PP1 inh confirm inactive | PP5 counter inactive
Cc1[nH]c(=O)[nH]c(=O)c1S(=O)(=O)N(CC(C)C)CC(C)C	none
Clc1ccccc1CSc1nnc(-c2ccccn2)n1Cc1ccco1	none
CC(=O)Nc1ccc(NC(=O)COC(=O)c2ccccc2SCC(=O)N2CCCC2)cc1	PP1 inh 57.9 | PP1 inh confirm inactive | PP5 counter inactive
O=C(N/N=C/c1cccc2ccccc12)c1cc2ccccc2o1	none (no result: PP1 inh, ZTA counter, PP5 inh, EBNA-1 inhibitor)
COCCNC(=S)N/N=C/c1ccc([N+](=O)[O-])cc1	none
Cc1cc(C)c(C(=O)COC(=O)c2cc([N+](=O)[O-])ccc2NCCO)cc1C	none
CC(=O)c1ccc(NC(=O)c2ccc3nc(-c4ccco4)c(-c4ccco4)nc3c2)cc1	PP1 inh 34 (no result: MsrA inhibitor) | PP1 inh confirm 25 | PP5 counter inactive
COc1cc(/C=C/c2[nH]c(=O)[nH]c(=O)c2[N+](=O)[O-])ccc1OCCC(C)C	none
CCc1nnc(NC(=O)c2sc3nc4c(cc3c2N)CCCCCC4)s1	PP1 inh 21.8 | PP1 inh confirm 28.5 | PP5 counter inactive
CC(C)C(=O)NC(NC(=O)C(C)C)c1ccc([N+](=O)[O-])cc1	none
O=C(Nc1ccc(N2CCCC2)cc1)c1cc(Br)ccc1Cl	PP1 inh 33.1 | PP1 inh confirm inactive | PP5 counter inactive
CCCCC1=CC2=CC(=O)C(C)(O)C(=O)C2=CO1 (configuration not stated)	PP1 inh 19 (no result: bovine MsrA act, MsrA inhibitor) | PP1 inh confirm inactive | PP5 counter inactive
CCn1c(COc2ccccc2)nnc1SCC(=O)Nc1ccc(N2CCOCC2)cc1	none
N#CCSc1nc2ccc(N3CCCCC3)cc2c(=O)n1Cc1ccccc1	PP1 inh 23.1 | PP1 inh confirm 20.9 | PP5 counter inactive
Brc1ccc(N/N=C(/N=Nc2nn[nH]n2)c2ccccc2)cc1	PP1 inh 19.2 | PP1 inh confirm 24.2 | PP5 counter inactive
CC(C)(C)c1oc(C(=O)O)cc1CN1CCOCC1	none
Cc1ccc(C=NNc2nc3c([nH]2)c(=O)n(C)c(=O)n3C)cc1	none (no result: PP1 inh, ZTA counter, PP5 inh, EBNA-1 inhibitor)
O=C(Nc1nc(-c2nc3ccccc3s2)cs1)C1CC1	PP1 inh 23.9 | PP1 inh confirm 25.9 | PP5 counter inactive
O=C(c1ccc2nc(-c3ccco3)c(-c3ccco3)nc2c1)N1CCN(c2ncccn2)CC1	PP1 inh 33 | PP1 inh confirm inactive | PP5 counter inactive
COC/C=C/C1=CC2=CC(=O)C(C)(OC(=O)c3cnc4ccccc4n3)C(=O)C2=CN1C(CO)CO (configuration not stated)	none
COC(=O)c1sc(NC(=O)COc2cccc(C)c2)nc1C	none
CN1CCN(S(=O)(=O)c2ccc(N3CCN(c4ccccc4Cl)CC3)nc2)CC1	none (no result: EBNA-1 inhibitor)
O=C(N/N=C/c1cc([N+](=O)[O-])cc([N+](=O)[O-])c1O)C(O)(c1ccccc1)c1ccccc1	none (no result: EBNA-1 inhibitor)
Cc1cccc(NC(=O)CNC(=O)c2sc3ccccc3c2Cl)n1	PP1 inh 22 | PP1 inh confirm inactive | PP5 counter inactive
Cc1nnc(NC(=O)c2cc(-c3ccco3)nc3ccccc23)s1	PP1 inh 30 | PP1 inh confirm inactive | PP5 counter inactive

Bioassay records from PubChem BioAssay.
